A short description of assay [1]: CCTE_Harrill_HTTr_Apoptosis_MCF7: CCTE's 6-hour Apoptosis Assessment for the High-Throughput Transcriptomics (HTTr) Platform, in MCF-7 cells cultured in DMEM + 10% fetal bovine serum, Harrill Lab (AID 2284011). In short, it runs like this:
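MCF-7 cells in DMEM + 10% fetal bovine serum were exposed to chemicals for 6 hours over an eight-point dilution series. Caspase-3/7 activation was imaged by high content imaging with CellEvent Caspase 3/7 Green; bidirectional fitting used DMSO as baseline.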

Assay [2] is described as follows: CCTE_Harrill_HTTr_CellCount_MCF7: CCTE's Cell Proliferation Assessment for the High-Throughput Transcriptomics (HTTr) Platform, Harrill Lab (AID 2284012; active = hit-call score of the fitted dose curve at least 0.9, where 1 is the maximum;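 note: count of Hoechst-stained nuclei per well by high-content imaging in MCF-7 cells; cells exposed to compound for six hours; intended direction is loss of nuclei count meaning fewer cells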). The procedure, abridged:
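Chemicals in eight-point dilution series are added to MCF-7 cells for six hours, nuclei are stained with Hoechst and imaged, and per-well nuclei counts are fitted in both directions relative to DMSO controls.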

A short description of assay [3]: CCTE_Shafer_MEA_acute_burst_number: CCTE's Neural Acute Assay for Single-Electrode Bursts, Shafer Lab (AID 2284013). The procedure, abridged: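 Primary rat cortical neurons on 16-electrode MEA wells, treated on DIV 13 or 15 with compound at 0.03-40 uM. Single-electrode burst count from 40-min recordings at 37 C before and after exposure; percent change from baseline per well, DMSO negative control.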

Assay [4] is described as follows: CCTE_Shafer_MEA_acute_burst_duration_mean: CCTE's Neural Acute Assay for Mean Burst Duration, Shafer Lab (AID 2284014).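 Note: hits are decreases in mean burst duration relative to DMSO controls.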 The procedure, abridged:
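Rat primary cortical neurons on 48-well MEA, treated at DIV 13 or 15 with 0.03-40 uM in at least 3 wells. Value is percent change in mean burst duration, comparing 40 min recordings at 37 C before and during exposure.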

Assay [5] is described as follows: CCTE_Shafer_MEA_acute_per_burst_spike_number_mean: CCTE's Neural Acute Assay for Average Number of Spikes Per Burst, Shafer Lab (AID 2284015).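 Note: hits are decreases in mean spikes per burst versus baseline.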 The procedure, abridged: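 Percent change in mean spikes per single-electrode burst is compared between a 40 min baseline and a 40 min recording with compound (0.03-40 uM). Cultures were rat cortical neurons on MEA plates at DIV 13 or 15, recorded at 37 C, with DMSO as the negative control.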

The nature of assay [6]: CCTE_Shafer_MEA_acute_interburst_interval_mean: CCTE's Neural Acute Assay for Mean Interburst Interval, Shafer Lab (AID 2284016).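 Note: percent change of mean interburst interval versus each well's own pre-dose baseline; curves fitted for decrease in interburst interval relative to DMSO.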 In short, it runs like this: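 Percent change in mean single-electrode interburst interval was calculated per well from 40 min recordings before and after compound (0.03-40 uM). Recordings were made at 37 C on rat cortical cultures at DIV 13 or 15, with spikes detected at 8x rms threshold.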

Assay [7] is described as follows: CCTE_Shafer_MEA_acute_burst_percentage_mean: CCTE's Neural Acute Assay for Percentage of Spikes in a Burst, Shafer Lab (AID 2284017).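 For AC50: curve fitted for loss of signal so potency reflects decreased burst percentage.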 In short, it runs like this: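 Well-level mean burst percentage from a 40-min recording after compound (0.03-40 uM) expressed as percent change from a 40-min baseline at 37C. Cultures: primary rat cortical neurons on MEA, dosed on DIV 13 or 15; fitted downward relative to DMSO.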

Assay [8] can be described thus: CCTE_Shafer_MEA_acute_burst_percentage_std: CCTE's Neural Acute Assay for Standard Deviation of Burst Percentage, Shafer Lab (AID 2284018).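 Note: fitted in the negative direction so actives lower burst percentage SD.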 In short, it runs like this: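 Rat primary cortical neurons on 48-well MEAs, DIV 13 or 15, 37 C. 40-min baseline then 40-min recording with compound (0.03-40 uM); well-level SD of per-electrode burst spike percentage, expressed as percent change from baseline.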

Assay [9] is described as follows: CCTE_Shafer_MEA_acute_per_network_burst_spike_number_std: CCTE's Neural Acute Assay for Standard Deviation of Number of Spikes in a Network Burst, Shafer Lab (AID 2284020).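 Note: fitted for decrease in spike-number SD versus DMSO so actives lower it.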 In short, it runs like this: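 Rat primary cortical neurons on 48-well MEA (16 electrodes/well), treated DIV 13 or 15 at 0.03-40 uM, ≥3 wells per compound. 40 min recordings at 37 C before and after dosing; value is percent change in network-burst spike-number SD, negative direction vs DMSO.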

The nature of assay [10]: CCTE_Shafer_MEA_acute_per_network_burst_electrodes_number_mean: CCTE's Neural Acute Assay for Mean Number of Electrodes in a Network Burst, Shafer Lab (AID 2284021).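 Note: curves fitted for decreases only so hits reduce electrodes per burst.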 In short, it runs like this:
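Rat primary cortical neurons on 16-electrode MEA wells were recorded 40 min at baseline on DIV 13 or 15, then 40 min after compound (0.03-40 uM), at 37 C. Value is percent change per well, fitted in loss direction versus DMSO.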

A short description of assay [11]: CCTE_Shafer_MEA_acute_network_burst_percentage: CCTE's Neural Acute Assay for Percentage of Network Bursts, Shafer Lab (AID 2284022).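 Note: curves fitted for loss so actives lower network burst percentage.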 In short, it runs like this:
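Primary rat cortical neurons on 16-electrode MEA wells, treated on DIV 13 or 15 with compound (0.03-40 uM); 40-min baseline and 40-min post-exposure recordings at 37 C. Value is percent change in spikes within network bursts versus baseline, DMSO negative control.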

A short description of assay [12]: CCTE_Shafer_MEA_acute_synchrony_index: CCTE's Neural Acute Assay for Synchrony, Shafer Lab (AID 2284027).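 Note: fitted for loss of signal so actives lower synchrony relative to DMSO.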 The procedure, abridged: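 Readout is percent change in the unitless network synchrony index (0 low, 1 high) between a 40-min baseline and a 40-min recording in compound. Cultures were primary rat cortical neurons on MEAs, treated at 0.03-40 uM on DIV 13 or 15.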

Assay [13] in a line: CCTE_Shafer_MEA_acute_cross_correlation_area: CCTE's Neural Acute Assay for Area of Cross Correlation, Shafer Lab (AID 2284024).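 Note: area under pooled inter-electrode spike cross-correlation near zero lag as percent change from own baseline; curves fitted for loss of cross-correlation area so actives lower synchrony.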 The procedure, abridged:
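Primary rat cortical neurons on 48-well MEA plates (16 electrodes/well) were recorded 40 min at baseline on DIV 13 or 15, then 40 min with compound (0.03-40 uM) at 37 C; cross-correlation area expressed as percent change from baseline.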

Assay [14] addresses Estrogen receptor (Homo sapiens) (UniProt P03372). Nature of the assay: CCTE_Deisenroth_AIME_384WELL_LUC_Active: CCTE's 384-well Estrogen Receptor Transactivation Assay with AIME metabolic competence (ERTA luciferase; metabolism positive), Deisenroth Lab (AID 2284030; active = hit-call score of the fitted dose curve at least 0.9, where 1 is the maximum). The procedure, abridged: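 Test chemicals (10-point series, 0.002 - 200 uM) were preincubated 2 hours with alginate-immobilized phenobarbital/beta-naphthoflavone-induced male Sprague Dawley rat liver S9; conditioned medium then went onto VM7Luc4E2 breast cells for 24 hour. Luciferase gain-of-signal fitted relative to 17beta-estradiol.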

The target is the same in assay [15]. In words: CCTE_Deisenroth_AIME_384WELL_LUC_Inactive: CCTE's 384-well Estrogen Receptor Transactivation Assay without AIME metabolic competence (ERTA luciferase; metabolism negative), Deisenroth Lab (AID 2284038; active = hit-call score of the fitted dose curve at least 0.9, where 1 is the maximum;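 note: VM7Luc4E2 breast cells given medium preincubated 2 h with S9-free microspheres; hits raise estrogen receptor luciferase signal so potencies reflect agonists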). The procedure, abridged: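 Metabolism-negative mode: chemicals (10-point, 0.002–200 uM) held 2 h with alginate-water microspheres, then conditioned medium applied to VM7Luc4E2 cells for 24 h. Luciferase induction referenced to 17beta-estradiol.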

Assay [16] is described as follows: CCTE_Shafer_MEA_dev_firing_rate_mean: CCTE's Neural Network Formation Assay for Mean Firing Rate, Shafer Lab (AID 2284031).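 Note: AUC of well mean spike rate recorded on DIV 5 7 9 and 12.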 In short, it runs like this: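 Rat primary cortical neurons were seeded on multielectrode arrays and treated from plating through day 12, with redosing at each feed. Spontaneous spiking was recorded four times; mean firing rate AUC was fitted downward against DMSO.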

The nature of assay [17]: CCTE_Shafer_MEA_dev_per_burst_spike_percent: CCTE's Neural Network Formation Assay for Percent of Spikes in a Burst, Shafer Lab (AID 2284032). In short, it runs like this: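 Rat primary cortical neurons on 16-electrode MEA wells, dosed from plating day 0 for 12 days with renewal on DIV 5 and 9; spikes-in-bursts percentage averaged over bursting electrodes, collapsed as AUC across days 5, 7, 9, 12; loss direction versus DMSO.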

Results filed as inconclusive are left out. Active and inactive are the calls of the source. Rule for the calls, unless noted: active = hit-call score of the fitted dose curve at least 0.9, where 1 is the maximum; inactive = score below 0.9.

Sequence of Estrogen receptor (Homo sapiens) (P03372 whole entry, looked up): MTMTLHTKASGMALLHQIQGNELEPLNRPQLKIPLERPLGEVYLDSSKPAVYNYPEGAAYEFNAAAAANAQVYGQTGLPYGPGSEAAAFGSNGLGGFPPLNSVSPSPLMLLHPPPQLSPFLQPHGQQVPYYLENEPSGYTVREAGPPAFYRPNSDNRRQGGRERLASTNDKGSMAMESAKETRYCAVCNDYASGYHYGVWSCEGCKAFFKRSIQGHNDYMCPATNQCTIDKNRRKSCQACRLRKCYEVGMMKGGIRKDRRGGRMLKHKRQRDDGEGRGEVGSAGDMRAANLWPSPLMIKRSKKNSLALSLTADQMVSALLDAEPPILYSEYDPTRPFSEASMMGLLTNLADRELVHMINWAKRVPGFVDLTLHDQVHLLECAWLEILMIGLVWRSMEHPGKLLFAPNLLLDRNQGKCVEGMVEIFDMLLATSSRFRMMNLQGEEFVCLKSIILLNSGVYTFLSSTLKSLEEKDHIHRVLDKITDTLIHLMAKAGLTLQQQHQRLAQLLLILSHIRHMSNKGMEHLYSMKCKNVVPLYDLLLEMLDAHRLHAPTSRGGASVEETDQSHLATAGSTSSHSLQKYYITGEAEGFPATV

Usually AC50 stands for the concentration giving half of the maximal activity seen. On to `CN(C)c1ccc(C(=C2C=CC(=[N+](C)C)C=C2)c2ccc(N(C)C)cc2)cc1`, for which the result in assay [1], in assay [2], in assay [4], in [5], in assay [6] and in [10] was inactive. Moreover, the AC50 in assay [3] was 0.348 µM (active); in assay [7] it was 2.07 µM (active); in [8], 2.72 µM (active); in [9] it was 2.78 µM (active); in [11], 2.27 µM (active); in assay [12], 1.42 µM (active).
With `CO[C@H]1/C=C/O[C@@]2(C)Oc3c(C)c(O)c4c(O)c(c(/C=N/N5CCN(C)CC5)c(O)c4c3C2=O)NC(=O)/C(C)=C\C=C\[C@H](C)[C@H](O)[C@@H](C)[C@@H](O)[C@@H](C)[C@H](OC(C)=O)[C@@H]1C`, the outcome in [1], in [3], in [4], in [6], in assay [7] and in assay [8] was inactive. Also, the molecule was called inactive in assay [9], in assay [10], in assay [11], in assay [13] and in assay [12]. Further, the AC50 in assay [5] is 12.5 µM (active).
As for `c1ccc2n[nH]nc2c1`, the call in [3], in assay [4], in [5], in assay [6], in [7] and in assay [8] was inactive. For the same molecule, the result in [9], in assay [10], in [11], in assay [13] and in assay [12] was inactive.
Take `COc1cccc([C@H](O)C2CCN(CCc3ccc(F)cc3)CC2)c1OC`: the result in assay [1], in assay [4], in assay [5], in assay [6], in assay [7] and in assay [8] was inactive. In addition, the result in assay [10], in [11], in [13], in [12], in assay [14] and in assay [15] was inactive. The results for the AC50 in assay [3] and in assay [9] were 2.88 µM (active) and 6.88 µM (active), respectively.
With `CCCCCCCCCCCO`, the result in assay [1], in assay [2], in assay [14] and in [15] was inactive.
Turning to `O=C(O)Cn1c(=O)n(Cc2ccc(Br)cc2F)c(=O)c2ccc(Cl)cc21`, the outcome in assay [1] and in [14] was inactive. In addition, the AC50 in assay [15] was 106 µM (active).
With `C[C@]12CC[C@@H]3c4ccc(O)cc4CC[C@H]3[C@@H]1CC[C@H]2O`, the outcome in assay [1], in [2], in [3], in assay [4], in [5] and in assay [6] was inactive. Besides, the molecule was classed as inactive in assay [7], in assay [8], in assay [9], in assay [10], in [11] and in assay [13]. Besides, the call in assay [12] was inactive.
On to `CCCCCCCCN(C)CCCCCCCC`, for which the outcome in [1], in [14] and in assay [15] was inactive.
As for `Clc1ccccc1C(c1ccccc1)(c1ccccc1)n1ccnc1`, the outcome in [1], in assay [4], in assay [6], in [13], in assay [16] and in assay [17] was inactive. For the same molecule, the AC50 in assay [3] is 3.26 µM (active); in assay [5], 5.84 µM (active); in [7], 7.02 µM (active); in assay [8] it was 9.25 µM (active); in [9] it was 6.71 µM (active); in [10], 2.24 µM (active). The half-maximal activity concentration (AC50) in [11] is 5 µM (active); in [12], 6.8 µM (active).

The values are drawn from PubChem BioAssay (EPA / NIEHS).
